Measured values from PubChem BioAssay (Tox21).
Records with an inconclusive call do not appear. Entries that show only a call come without a potency. Activity calls are given as the source filed them. Unless noted, the call rests on the fitted dose curve; in most records, active means well fitted curve in the direction sought with a large enough effect in the repeat runs; inconclusive means weak or mixed curves; inactive means no such curve, though single readings can be large; an effect the other way counts as inactive or inconclusive.

Target: Estrogen receptor (Homo sapiens) (UniProt P03372)
Sequence (P03372 whole entry, looked up): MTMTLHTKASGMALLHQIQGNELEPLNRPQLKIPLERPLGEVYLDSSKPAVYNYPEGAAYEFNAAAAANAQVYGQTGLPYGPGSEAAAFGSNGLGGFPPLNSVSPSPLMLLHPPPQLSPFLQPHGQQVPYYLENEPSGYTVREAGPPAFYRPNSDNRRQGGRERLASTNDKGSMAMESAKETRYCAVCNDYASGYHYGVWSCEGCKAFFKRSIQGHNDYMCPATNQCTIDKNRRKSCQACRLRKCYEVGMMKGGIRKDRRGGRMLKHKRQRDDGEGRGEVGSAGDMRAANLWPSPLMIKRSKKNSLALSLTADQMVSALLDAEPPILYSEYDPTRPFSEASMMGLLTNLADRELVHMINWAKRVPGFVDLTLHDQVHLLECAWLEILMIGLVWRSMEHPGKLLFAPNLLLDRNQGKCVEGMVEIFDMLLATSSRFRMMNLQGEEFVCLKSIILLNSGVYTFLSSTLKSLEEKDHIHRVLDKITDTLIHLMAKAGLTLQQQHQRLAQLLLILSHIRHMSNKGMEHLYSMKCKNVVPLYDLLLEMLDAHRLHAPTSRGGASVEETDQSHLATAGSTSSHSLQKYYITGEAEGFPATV
Assay: qHTS assay to identify small molecule antagonists of the estrogen receptor alpha (ER-alpha) signaling pathway using the BG1 cell line in the presence of 0.1 nM 17-beta-estradiol (AID 1259244); further: nearly all actives have a fitted effect of over 50% in size
Details: VM7Luc4E2 (BG1) ERE-luciferase, antagonist mode, 0.1 nM E2, 22 h; series mostly up to 92.4 µM
Summary of the method: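 Luciferase luminescence (ONE-Glo, 30 min at room temperature) was read after 22 hr at 37C exposure to compounds plus 17beta-estradiol at 0.1 nM final. Cells were VM7Luc4E2 with endogenous ER-alpha and an ERE-driven luciferase, pre-cultured 5 days in hormone-depleted medium.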

Row | Structure (SMILES) | Potency
1 | COCN(COC)c1nc(N(COC)COC)nc(N(COC)COC)n1 | inactive
2 | CCCCCCCC(=O)O | inactive
3 | CC(O)CNCC(C)O (stereo unspecified) | inactive
4 | C=CC(=O)NCOCCCC | inactive
5 | CN=C(NC#N)NCCSCc1nc[nH]c1C | inactive
6 | CCCN(CCC)C(=O)SCC | inactive
7 | CC/C=C(\C(=O)N[C@@H]1C(=O)N2C(C(=O)OCOC(=O)C(C)(C)C)=C(COC(N)=O)CS[C@H]12)c1csc(N)n1 | inactive
8 | N[C@@H](Cc1cc(I)c(Oc2ccc(O)c(I)c2)c(I)c1)C(=O)O | inactive
9 | Cc1ccncc1 | inactive
10 | CCCCCCCCO | inactive
11 | Cc1nnc(NS(=O)(=O)c2ccc(N)cc2)s1 | inactive
12 | NC(=O)NC(N)=O | inactive
13 | Nc1nc(N)c2nc(-c3ccccc3)c(N)nc2n1 | inactive
14 | CCCCCCCCCCCCCC(=O)O | inactive
15 | CCc1cccc(CC)c1N | inactive
16 | Cc1ccccc1Cl | inactive
17 | Cc1cc(C)cc(O)c1 | inactive

Row | Structure (SMILES) | Potency
18 | CCOC(=O)c1ccc(O)cc1 | inactive
19 | Nc1cccc(C(F)(F)F)c1 | inactive
20 | CCCCC(=O)O | inactive
21 | CC(=O)Nc1ccc(CC(=O)O)cc1 | inactive
22 | CC(C)(CO)CO | inactive
23 | OB(O)O | inactive
24 | OCC(O)CS (stereo unspecified) | inactive
25 | OC[C@H]1O[C@@H](Oc2ccc(O)cc2)[C@H](O)[C@@H](O)[C@@H]1O | inactive
26 | COc1c2ccoc2cc2oc(=O)ccc12 | inactive
27 | Nc1cccc(N)n1 | inactive
28 | CC(C)=CCC/C(C)=C/C=O | inactive
29 | CCCCCCC(=O)O | inactive
30 | CCCCCCCCCCCC(=O)N(C)CC(=O)O | inactive
31 | O=[N+]([O-])c1ccccc1C(F)(F)F | inactive
32 | O=c1c(O)c(-c2ccc(O)c(O)c2)oc2cc(O)cc(O)c12 | inactive
33 | Cc1ccc(C(C)C)cc1 | inactive

Test system: not listed separately
Assay: qHTS assay to identify small molecule phospholipidosis (PLD) inducers (AID 1259344; active means well fitted curve in the direction sought with a large enough effect; an effect the other way counts as inactive or inconclusive)
Details: HepG2 phospholipidosis, LipidTOX Red imaging, 24 h; series mostly up to 38.3 µM
Summary of the method: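 Accumulated phospholipid, stained red by LipidTOX during 24 h compound treatment of HepG2 cells at 37 C, is quantified from images as pit number and intensity, normalised per cell using Hoechst-stained nuclei.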

Row | Structure (SMILES) | outcome
34 | CCCCCCCC(=O)O | inactive
35 | CN=C(NC#N)NCCSCc1nc[nH]c1C | inactive
36 | CC/C=C(\C(=O)N[C@@H]1C(=O)N2C(C(=O)OCOC(=O)C(C)(C)C)=C(COC(N)=O)CS[C@H]12)c1csc(N)n1 | inactive
37 | N[C@@H](Cc1cc(I)c(Oc2ccc(O)c(I)c2)c(I)c1)C(=O)O | inactive
38 | Cc1nnc(NS(=O)(=O)c2ccc(N)cc2)s1 | inactive
39 | Nc1nc(N)c2nc(-c3ccccc3)c(N)nc2n1 | inactive
40 | CCOC(=O)c1ccc(O)cc1 | inactive
41 | CCCCC(=O)O | inactive
42 | CC(=O)Nc1ccc(CC(=O)O)cc1 | inactive
43 | OB(O)O | inactive
44 | OCC(O)CS (stereo unspecified) | inactive
45 | OC[C@H]1O[C@@H](Oc2ccc(O)cc2)[C@H](O)[C@@H](O)[C@@H]1O | inactive
46 | O=c1c(O)c(-c2ccc(O)c(O)c2)oc2cc(O)cc(O)c12 | inactive
